Records with an inconclusive call do not appear. Activity calls are given as the source filed them. Unless noted, calls follow the shape of the dose curve; as a rule, active = well fitted curve in the direction sought with a large enough effect in the repeat runs; inconclusive = weak or mixed curves; inactive = no such curve, though single readings can be large; an effect the other way counts as inactive or inconclusive.
Tests used:
[1] = qHTS assay to identify small molecule antagonists of the androgen receptor (AR) signaling pathway using the MDA cell line in the presence of 0.5 nM R1881 - cell viability counter screen (AID 1259242); also: nearly all actives have a fitted effect of over 45% in size
Method in brief: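 Steps: plate MDA-kb2 cells, rest 5 hr at 37C without CO2; pin in compounds in DMSO; add R1881 to 0.5 nM final; incubate 16 hr; add CellTiter-Fluor, 30 min; read fluorescence.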

[2] = biological target: Estrogen receptor (Homo sapiens) (UniProt P03372); experiment: qHTS assay to identify small molecule antagonists of the estrogen receptor alpha (ER-alpha) signaling pathway using the BG1 cell line in the presence of 0.1 nM 17-beta-estradiol (AID 1259244); also: nearly all actives have a fitted effect of over 50% in size; also: potency is read from the fitted curve at half-maximal effect
Method in brief: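 Antagonist mode: compounds in DMSO are pinned onto VM7Luc4E2 reporter cells, 0.1 nM final 17beta-estradiol is added, and after 22 h at 37C luciferase luminescence is measured with ONE-Glo.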

[3] = qHTS assay to identify small molecule HDAC inhibitors (AID 1259364);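 also: wild-type HCT-116 cells with endogenous class I/II HDAC activity; top concentration of the series differs between compounds; nearly all actives have a fitted effect of over 45% in size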
Method in brief: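 Cells (HCT-116, wild type) are seeded at 1,500 per well, incubated overnight, treated with compound in DMSO for 2 hr, then developed with HDAC-Glo I/II reagent for 30 min at room temperature.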

[4] = qHTS assay to identify small molecule HDAC inhibitors - cell viability counter screen (AID 1259365); also: series mostly up to about 92 µM; nearly all actives have a fitted effect of over 50% in size
Method in brief: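 Viability readout: CellTiter-Glo luminescence. Wild-type HCT-116 cells, 2hr compound treatment following overnight attachment at 37 C.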

[5] = qHTS assay to identify small molecule agonists of the sonic hedgehog signaling (Shh) pathway - cell viability counter screen (AID 1259366); also: nearly all actives have a fitted effect of over 50% in size; also: potency is read from the fitted curve at half-maximal effect
Method in brief: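 Viability measured fluorometrically (CellTiter-Fluor, 1hr, 37C) in 3T3 Gli1-Luc reporter cells after 23hr compound exposure within a 24hr incubation at 37C/5% CO2.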

[6] = qHTS assay to identify small molecule antagonists of the sonic hedgehog signaling (Shh) pathway - cell viability counter screen (AID 1259367); also: nearly all actives have a fitted effect of over 55% in size
Method in brief: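 Tox21 library chemicals were tested on a Gli1-Luc NIH/3T3 clone (2,000 cells/well) stimulated by conditioned medium; viability was quantified as fluorescence from CellTiter-Fluor reagent added at 23 hr.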

[7] = qHTS assay to identify small molecule agonists of the sonic hedgehog signaling (Shh) pathway (AID 1259368; calls by dose curve;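 also: NIH/3T3-derived 3T3Gli1-Luc cells carrying a stable Gli1-driven firefly luciferase reporter; series mostly up to about 92 µM; nearly all actives have a fitted effect of over 15% in size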)
Method in brief: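 Cells of a mouse NIH/3T3 clone stably expressing luciferase under the Gli1 transcriptional response element are exposed to test chemicals for 24 hr at 37 C. Pathway activation is detected as a rise in luminescence.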

[8] = qHTS assay to identify small molecule antagonists of the sonic hedgehog signaling (Shh) pathway (AID 1259369; calls by dose curve; also: nearly all actives have a fitted effect of over 45% in size)
Method in brief: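 Cells are plated and held 4hr at 37 C, compounds (DMSO) are pinned in, conditioned medium is added to stimulate the pathway, and after 24hr luciferase reagent is added for 30min before luminescence is read.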

[9] = qHTS assay to identify small molecule agonists of the androgen receptor (AR) signaling pathway in the presence of an antagonist - cell viability counter screen (AID 1259379);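 also: MDA-kb2 human breast cancer cells carrying an MMTV luciferase reporter; series mostly up to about 92 µM; nearly all actives have a fitted effect of over 25% in size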
Method in brief: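 Cytotoxicity is assessed by CellTiter-Fluor in MDA-kb2 cells carrying an MMTV-driven luciferase reporter. Cells receive 3.0uM nilutamide plus compounds at 15 concentrations and incubate 16 hr at 37C without CO2 before fluorescence reading.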

[10] = qHTS assay to identify small molecule agonists of the estrogen receptor beta (ER-beta) signaling pathway - cell viability counter screen (AID 1259380); also: nearly all actives have a fitted effect of over 30% in size; also: potency is read from the fitted curve at half-maximal effect
Method in brief: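 Cytotoxicity is measured in parallel with the reporter screen: after 16 hr compound exposure at 37C and a 2 hr LiveBLAzer step, CellTiter-Glo is added to the same ER-beta-UAS-bla HEK293T wells and luminescence read after 30 min.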

[11] = qHTS assay to identify small molecule antagonists of the estrogen receptor beta (ER-beta) signaling pathway - cell viability counter screen (AID 1259382); also: series mostly up to about 92 µM; nearly all actives have a fitted effect of over 55% in size
Method in brief: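 Cytotoxicity counter screen multiplexed with the beta-lactamase antagonist assay: GripTite HEK293T ER-beta-bla cells were treated 16 hr with test chemicals in the presence of 1nM 17-beta-estradiol, and viability was measured by CellTiter-Glo.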

[12] = biological target: Estrogen receptor (Homo sapiens) (UniProt P03372); experiment: qHTS assay to identify small molecule agonists of the estrogen receptor alpha (ER-alpha) signaling pathway in the presence of an antagonist (AID 1259383; calls by dose curve; also: top concentration of the series differs between compounds; nearly all actives have a fitted effect of over 15% in size)
Method in brief: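 Agonist-mode confirmation in the presence of the ER antagonist ICI-182,780 at 10.0nM final. Breast-derived VM7Luc4E2 reporter cells were exposed to compounds for 22hr, and ERE-driven luciferase was quantified by luminescence.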

[13] = qHTS assay to identify small molecule agonists or antagonists of the thyroid stimulating hormone receptor (TSHR) signaling pathway - wild type cell line counter screen (AID 1259384; calls by dose curve)
Method in brief: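 Wild-type Hek293 cells, 800/well, 18 h at 37C, then compound with Ro20-1724 for 30 min RT. cAMP by HTRF (cAMP-d2/anti-cAMP cryptate), 1 h RT, fluorescence read. 15 concentrations, triplicates.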

[14] = biological target: Thyrotropin receptor (Homo sapiens) (UniProt P16473); experiment: qHTS assay to identify small molecule antagonists of the thyroid stimulating hormone receptor (TSHR) signaling pathway (AID 1259385; calls by dose curve; also: nearly all actives have a fitted effect of over 20% in size)
Method in brief: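 TSHR-HEK293 cells (800/well) plated 18 h, then compounds with Ro20-1724 and TSH at 1.5 ng/mL final, 30 min at room temperature. cAMP quantified by HTRF (cAMP-d2/anti-cAMP-cryptate, 1 h); 15 concentrations in triplicate.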

[15] = qHTS assay to identify small molecule agonists of the estrogen receptor alpha (ER-alpha) signaling pathway in the presence of an antagonist - cell viability counter screen (AID 1259386);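 also: series mostly up to about 92 µM; cells exposed to compounds for 22 h at 37 °C before the viability read; nearly all actives have a fitted effect of over 30% in size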
Method in brief: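 Cytotoxicity was measured in parallel with the ERE-luciferase agonist screen, in the same wells. The cells were VM7Luc4E2, which endogenously express ER-alpha, and treatment was with compounds plus 10.0nM ICI-182,780 for 22hr.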

[16] = biological target: Estrogen receptor beta (Homo sapiens) (UniProt Q92731); experiment: qHTS assay to identify small molecule agonists of the estrogen receptor beta (ER-beta) signaling pathway (AID 1259377; active = well fitted activation curve with a large enough effect in the signal ratio in the repeat runs, not every such curve was filed as active; the % refers to the signal ratio)
Method in brief: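 A UAS-controlled beta-lactamase reporter in ER-beta-UAS-bla HEK293T cells reports receptor activation. Compounds act for 16 hr at 37C in 2% charcoal-stripped serum, and a FRET substrate is read by fluorescence after 2 hours.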

[17] = biological target: Estrogen receptor beta (Homo sapiens) (UniProt Q92731); experiment: qHTS assay to identify small molecule antagonists of the estrogen receptor beta (ER-beta) signaling pathway (AID 1259378; active = well fitted inhibition curve with a large enough effect in the signal ratio in the repeat runs, not every such curve was filed as active; the % refers to the signal ratio)
Method in brief: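 ER-beta-UAS-bla HEK293T cells in 2% charcoal-stripped FBS medium treated with compound plus 1nM final 17-beta-estradiol for 16 hr at 37C. Beta-lactamase reporter read by FRET substrate fluorescence after 2 hours at room temperature.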
% is scaled to controls: 0 for no effect and ±100 for the full control effect.

Chain of Estrogen receptor beta (Homo sapiens) (Q92731 whole entry, looked up): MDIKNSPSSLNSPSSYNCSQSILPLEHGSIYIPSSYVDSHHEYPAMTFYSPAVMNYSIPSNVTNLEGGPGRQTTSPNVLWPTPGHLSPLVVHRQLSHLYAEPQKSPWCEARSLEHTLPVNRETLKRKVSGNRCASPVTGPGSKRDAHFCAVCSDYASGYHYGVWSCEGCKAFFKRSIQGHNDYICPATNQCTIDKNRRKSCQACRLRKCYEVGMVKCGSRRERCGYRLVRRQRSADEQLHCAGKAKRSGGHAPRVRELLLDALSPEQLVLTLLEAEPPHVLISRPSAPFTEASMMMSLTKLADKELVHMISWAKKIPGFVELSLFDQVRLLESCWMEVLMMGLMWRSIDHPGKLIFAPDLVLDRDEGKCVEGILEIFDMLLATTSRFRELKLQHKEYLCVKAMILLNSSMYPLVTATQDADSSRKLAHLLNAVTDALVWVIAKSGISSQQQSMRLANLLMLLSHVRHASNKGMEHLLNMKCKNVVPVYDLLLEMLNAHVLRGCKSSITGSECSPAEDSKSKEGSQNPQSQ
Chain of Estrogen receptor (Homo sapiens) (P03372 whole entry, looked up): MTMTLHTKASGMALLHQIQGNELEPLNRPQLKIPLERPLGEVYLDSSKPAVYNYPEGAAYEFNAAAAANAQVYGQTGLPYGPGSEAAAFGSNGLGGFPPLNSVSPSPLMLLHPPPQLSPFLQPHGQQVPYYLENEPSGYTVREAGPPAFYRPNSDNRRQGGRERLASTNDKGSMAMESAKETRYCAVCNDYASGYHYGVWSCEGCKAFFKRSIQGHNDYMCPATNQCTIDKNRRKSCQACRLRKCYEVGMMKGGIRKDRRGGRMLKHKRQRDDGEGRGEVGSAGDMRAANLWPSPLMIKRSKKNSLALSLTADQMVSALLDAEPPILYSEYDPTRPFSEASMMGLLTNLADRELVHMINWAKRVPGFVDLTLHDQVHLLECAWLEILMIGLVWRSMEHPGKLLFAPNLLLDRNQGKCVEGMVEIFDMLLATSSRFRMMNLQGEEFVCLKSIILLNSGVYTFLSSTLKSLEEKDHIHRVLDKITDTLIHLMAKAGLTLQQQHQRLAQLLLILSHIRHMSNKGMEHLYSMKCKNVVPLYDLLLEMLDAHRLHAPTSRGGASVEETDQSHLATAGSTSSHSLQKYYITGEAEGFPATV
Chain of Thyrotropin receptor (Homo sapiens) (P16473 whole entry, looked up): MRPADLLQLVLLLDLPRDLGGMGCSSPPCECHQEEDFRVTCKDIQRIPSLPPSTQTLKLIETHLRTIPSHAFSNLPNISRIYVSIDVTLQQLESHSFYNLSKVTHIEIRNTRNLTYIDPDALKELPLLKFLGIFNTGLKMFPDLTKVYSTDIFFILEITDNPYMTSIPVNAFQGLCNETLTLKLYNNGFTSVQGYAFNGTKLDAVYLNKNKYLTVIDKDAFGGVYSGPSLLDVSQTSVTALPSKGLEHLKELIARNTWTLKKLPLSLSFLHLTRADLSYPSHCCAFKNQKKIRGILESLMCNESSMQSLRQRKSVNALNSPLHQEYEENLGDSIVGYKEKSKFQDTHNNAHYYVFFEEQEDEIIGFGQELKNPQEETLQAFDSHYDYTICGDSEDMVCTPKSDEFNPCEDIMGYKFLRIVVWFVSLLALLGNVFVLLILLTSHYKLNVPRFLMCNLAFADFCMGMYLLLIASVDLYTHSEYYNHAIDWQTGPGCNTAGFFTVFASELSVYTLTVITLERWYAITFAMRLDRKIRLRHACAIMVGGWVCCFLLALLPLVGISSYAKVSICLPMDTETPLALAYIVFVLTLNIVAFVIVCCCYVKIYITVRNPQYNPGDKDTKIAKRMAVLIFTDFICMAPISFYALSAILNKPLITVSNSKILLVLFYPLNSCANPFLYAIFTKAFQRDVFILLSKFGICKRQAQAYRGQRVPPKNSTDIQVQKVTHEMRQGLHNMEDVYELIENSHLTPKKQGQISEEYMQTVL

CC(C)CCCCCOC(=O)CCS
inactive: Potency [1] | Potency [2] | Potency [3] | Potency [4] | Potency [5] | Potency [6] | Potency [7] | Potency [8] | Potency [9] | Potency [10] | Potency [11] | Potency [12] | outcome [13] | Potency [14] | Potency [15]

O=C(O)Cc1ccc2c(c1)C(=O)c1ccccc1CO2
inactive: Potency [1] | Potency [2] | Potency [3] | Potency [4] | Potency [5] | Potency [6] | Potency [7] | Potency [8] | Potency [16] | Potency [9] | Potency [11] | Potency [12] | outcome [13] | Potency [14]

O=C(O)c1cccc(C(F)(F)F)c1
inactive: Potency [1] | Potency [2] | Potency [3] | Potency [4] | Potency [5] | Potency [6] | Potency [7] | Potency [8] | Potency [9] | Potency [11] | Potency [12] | outcome [13] | Potency [14] | Potency [15]

c1ccc(SSc2ccccc2)cc1
inactive: Potency [1] | Potency [2] | Potency [3] | Potency [4] | Potency [5] | Potency [6] | Potency [7] | Potency [16] | Potency [17] | Potency [9] | Potency [11] | Potency [12]

CC(C)(C)CC(C)(C)c1ccc(Nc2ccc(C(C)(C)CC(C)(C)C)cc2)cc1
inactive: viability change, negative = cytotoxic [1] 0.0791% [at 8.39 µM] | activity change, negative = inhibition [2] -17.9% [at 8.39 µM] | activity change, negative = inhibition [3] -1.65% [at 8.39 µM] | activity change, negative = cytotoxicity [4] 2.64% [at 8.39 µM] | viability change, negative = cytotoxic [5] 3.57% [at 8.39 µM] | viability change, negative = cytotoxic [6] -1.41% [at 8.39 µM] | activity change [7] -0.648% [at 8.39 µM, active compounds read high] | activation [16] -0.0232% [at 8.39 µM] | activity, negative = inhibition [17] -7.19% [at 8.39 µM] | activity change, negative = cytotoxicity [9] 1.22% [at 8.39 µM] | activity change, negative = cytotoxicity [11] -9.43% [at 8.39 µM] | cAMP activity change [13] 6.94% [at 8.39 µM] | activity change, negative = inhibition [14] 1.31% [at 8.39 µM] | activity change, negative = cytotoxicity [15] 1.15% [at 8.39 µM]

OC[C@@H](O)[C@@H](O)CO
inactive: Potency [1] | Potency [2] | Potency [3] | Potency [4] | Potency [5] | Potency [6] | Potency [7] | Potency [8] | Potency [16] | Potency [9] | Potency [11] | Potency [12] | outcome [13] | Potency [14] | Potency [15]

C[Si](Cl)(c1ccccc1)c1ccccc1
inactive: Potency [1] | Potency [2] | Potency [3] | Potency [4] | Potency [5] | Potency [6] | Potency [7] | Potency [8] | Potency [16] | Potency [9] | Potency [10] | Potency [11] | Potency [12] | outcome [13] | Potency [14] | Potency [15]

O=C1CCCCCCCCCCCCCCCO1
inactive: Potency [1] | Potency [2] | Potency [3] | Potency [4] | Potency [5] | Potency [6] | Potency [7] | Potency [8] | Potency [16] | Potency [9] | Potency [10] | Potency [11] | Potency [12] | outcome [13] | Potency [14] | Potency [15]

CCCCOC(=O)CO
inactive: Potency [1] | Potency [2] | Potency [3] | Potency [4] | Potency [5] | Potency [6] | Potency [7] | Potency [16] | Potency [9] | Potency [10] | Potency [11] | Potency [15]

O=[N+]([O-])c1cccc(C(F)(F)F)c1
inactive: Potency [1] | Potency [2] | Potency [3] | Potency [4] | Potency [5] | Potency [6] | Potency [7] | Potency [16] | Potency [17] | Potency [9] | Potency [11] | Potency [12] | outcome [13] | Potency [14] | Potency [15]

O=C1c2ccccc2C(=O)N1SC1CCCCC1
active: Potency [2] 61.1 µM | Potency [5] 30.6 µM | Potency [10] 54.5 µM
inactive: Potency [1] | Potency [3] | Potency [4] | Potency [6] | Potency [7] | Potency [17] | Potency [9] | outcome [13] | Potency [14] | Potency [15]

CC(C)(c1cc(Br)c(OCC(Br)CBr)c(Br)c1)c1cc(Br)c(OCC(Br)CBr)c(Br)c1 (configuration not stated)
inactive: Potency [1] | Potency [2] | Potency [3] | Potency [4] | Potency [5] | Potency [6] | Potency [7] | Potency [8] | Potency [9] | Potency [10] | Potency [11] | Potency [12] | outcome [13] | Potency [14] | Potency [15]

C=C(C)c1cccc(C(=C)C)c1
inactive: Potency [1] | Potency [2] | Potency [3] | Potency [4] | Potency [5] | Potency [6] | Potency [7] | Potency [16] | Potency [17] | Potency [9] | Potency [10] | Potency [11] | Potency [12] | outcome [13] | Potency [14]

COC(=O)c1ccccc1OC
inactive: Potency [1] | Potency [2] | Potency [3] | Potency [4] | Potency [5] | Potency [6] | Potency [7] | Potency [8] | Potency [16] | Potency [17] | Potency [9] | Potency [11] | Potency [12] | outcome [13] | Potency [14] | Potency [15]

Cc1cc(C(C)(C)C)c(O)c(C)c1Cn1c(=O)n(Cc2c(C)cc(C(C)(C)C)c(O)c2C)c(=O)n(Cc2c(C)cc(C(C)(C)C)c(O)c2C)c1=O
inactive: Potency [1] | Potency [2] | Potency [3] | Potency [4] | Potency [5] | Potency [6] | Potency [7] | Potency [8] | Potency [16] | Potency [17] | Potency [9] | Potency [11] | outcome [13] | Potency [14] | Potency [15]
